Laboratory results: PubChem BioAssay (NCI)
Compounds without any hit were thinned out: in the full panel of roughly 83,000, 20% have a hit.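 Results are percent growth after 48 hours of single-concentration exposure. 100 means growth as in untreated cells, lower positive values show inhibition; negative values down to -100 show cell death.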 Unmarked numbers belong to inactive results. Calls of active or inactive are those of the source. How the source made its calls: active means growth percent below 10; inactive means the rest.

What follows are compounds tested on HCT-15 colon (assay: NCI-60 one-dose screen, 48 h (100 = growth as untreated, 0 = no growth, -100 = all killed)). Conditions: 10 µM unless noted.
Work on `NC(=O)c1c(NC(=O)c2ccc(Cl)cc2)sc2c1CCC(=O)C2` yielded a growth of 63.5%.
With `Nc1c(C(=O)Nc2cccc3ncccc23)sc2nc3c(cc12)C(=O)CCC3` the growth was 52.9%.
With `CCOC(=O)c1cn2ncnc(Oc3ccc(NC(=O)NC4CC4)c(F)c3)c2c1C` the growth was 60.4%.
In the case of `CCOC(=O)c1c2c(n3c1NCC3)-c1ccccc1C2=O`, the growth is reported as 99.3%.
In the case of `CCCC(O)Cn1ncc(C(=O)OCC)c1NC(=O)NCc1cccc(F)c1` (stereo not given), the growth is reported as 99.7%.
`O=C(CCC(=O)c1nc2ncccc2[nH]1)NN1C(=O)CSC1c1ccc(Cl)cc1` (stereo not given) was tested, and the growth was 102%.
`COc1ccc2nc(Cl)c(/C=C/C(=O)c3ccc(NC(=O)CSc4nnc(-c5ccc(Cl)c(Cl)c5)n4-c4ccccc4)cc3)cc2c1` was tested, and the growth was 105%.
Work on `CS(=O)(=O)Nc1cncc(-c2ccc3ncnc(Nc4ccc(F)c(Cl)c4)c3c2)c1` yielded a growth of 51.1%.
`Cc1ccc(-c2nc(C#N)c(S(=O)(=O)NCCO)o2)cc1` showed a growth of 41.8%.
`O=C1OCC2=C1C(c1cccc(C(F)(F)F)c1)c1cc3c(cc1N2CCO)OCO3` (stereo not given) showed a growth of 25.2%.
For `Cc1[nH]c(C(=O)Nc2cccc(OC3CCNCC3)c2)c(Cl)c1Cl`, the growth was 51%.
For `O=C1/C(=C/c2ccc(Br)cc2)COc2ccc(O)c(O)c21`, the growth was 0.349% (active).
In the case of `CCN1C(=S)N(CC)C2C1NC(=S)N2/N=C/C=C/c1ccccc1OC` (stereo not given), the growth is reported as 14.9%.
For `COc1cc(-c2nc3occn3c2-c2ccnc(NCCCNS(=O)(=O)c3ccccc3)n2)ccc1F`, the growth was 37.5%.
`O=C(O)c1cccc(N/C=C/C(=O)c2cc3cc(Br)ccc3oc2=O)c1` gave a growth of 93.2%.
Work on `N#Cc1c(Nc2ccc(F)cc2)n[nH]c1-c1cccs1` yielded a growth of 97.7%.
In the case of `COc1ccc(C2C(C#N)=C(N)Oc3c2sc2c(Br)cccc32)cc1` (stereo not given), the growth is reported as 19.1%.
`CCNc1nc(-c2ccc(F)cc2)c(C#N)c(=O)n1C` showed a growth of 56.8%.
`CC12CCC(/C(=C/NNc3ccc([N+](=O)[O-])cc3[N+](=O)[O-])C1=O)C2(C)C` (stereo not given) gave a growth of 23%.
Work on `S=c1[nH]c2cc(Cl)ccc2o1` yielded a growth of 98.6%.
Work on `COc1cc2c3c(c1O)-c1ccccc1[C@@H]1OC(=O)N(CC2)[C@H]31` yielded a growth of 100%.
Compound `CC(C)CSc1oc(-c2ccccc2)nc1S(=O)(=O)c1ccccc1` has a growth of 93.7%.
For `C#CCOc1cccc(-c2ncc3cc(NC(=O)CCl)ccc3n2)c1`, the growth was -29.6% (active).
`Cn1c(=O)c2c(nc(NC3=NS(=O)(=O)c4ccccc43)n2Cc2ccccc2)n(C)c1=O` showed a growth of 98.4%.
Compound `COc1cc2c(c(OC)c1OC)C(=O)CC(c1cccc(NC(=O)c3ccccc3Br)c1)O2` (stereo not given) has a growth of 88.6%.
Work on `CC(C)(CO)N(CCO)CCO` yielded a growth of 99.7%.
`CC(=O)c1c(Nc2ccc(F)c(F)c2F)[nH]c2c(F)cc(F)cc2c1=O` was tested, and the growth was 4.32% (active).
`C#CCOc1ccc2ncnc(Nc3cccc(NC(=O)CCl)c3)c2c1` gave a growth of 50.6%.
In the case of `COc1ccc(/C=C/C(=O)c2ccc(NC(=O)CSc3nnc(-c4cc(-c5ccccc5)nc5ccccc45)n3-c3ccccc3)cc2)cc1`, the growth is reported as 92.5%.
`CCn1cc(C2=C(c3cn(C)c4ncccc34)C(=O)NC2=O)c2cccnc21` showed a growth of 67.6%.
`NNC(=S)N/N=C/c1ccccn1` showed a growth of 26.7%.
With `Cc1ccc2nc(Cl)c(Cn3nnnc3SCc3ccccc3)cc2c1` the growth was 90.7%.
Work on `Clc1nn2c(Cn3cnc4c(NCc5ccccc5)ncnc43)nnc2c2ccccc12` yielded a growth of 25.8%.
For `CN(C)c1ccc(/C=C2/C=C(c3ccccc3)OC2=O)cc1`, the growth was 91.7%.
Work on `O=C(CN1C(=O)NC2NC(=O)NC21)N/N=C/c1ccc(Cl)cc1Cl` (stereo not given) yielded a growth of 104%.
Work on `COc1cccc(Nc2ccnc3[nH]c4ccc([N+](=O)[O-])cc4c23)c1` yielded a growth of 31.4%.
`COc1ccc(C/C(C)=C(/c2ccc(OCCN3CCCCCC3)cc2)c2ccc(OC(=O)NCc3ccccc3)cc2)cc1` was tested, and the growth was 60.6%.
`O=C(O)C1CN(c2cccc(Cl)c2)N(c2cccc(Cl)c2)C1=O` (stereo not given) showed a growth of 91.8%.
`CN(C)c1ccc(/C=C/C(=O)c2ccc(Nc3nc(Nc4ccc(F)cc4)nc(Nc4ccc(Cl)cc4)n3)cc2)cc1` gave a growth of 57%.
Compound `COC(=O)c1nc(-c2ccccc2)oc1S(=O)(=O)N1CCC(C(N)=O)CC1` has a growth of 42.8%.

What follows are compounds tested on HT29 colon in the same assay as above. Conditions: 10 µM unless noted.
`NC(=O)c1c(NC(=O)c2ccc(Cl)cc2)sc2c1CCC(=O)C2` gave a growth of 62.5%.
`Nc1c(C(=O)Nc2cccc3ncccc23)sc2nc3c(cc12)C(=O)CCC3` was tested, and the growth was 35.9%.
For `CCOC(=O)c1cn2ncnc(Oc3ccc(NC(=O)NC4CC4)c(F)c3)c2c1C`, the growth was 110%.
With `CCOC(=O)c1c2c(n3c1NCC3)-c1ccccc1C2=O` the growth was 98.1%.
For `CCCC(O)Cn1ncc(C(=O)OCC)c1NC(=O)NCc1cccc(F)c1` (stereo not given), the growth was 88.8%.
Compound `O=C(CCC(=O)c1nc2ncccc2[nH]1)NN1C(=O)CSC1c1ccc(Cl)cc1` (stereo not given) has a growth of 95.5%.
`COc1ccc2nc(Cl)c(/C=C/C(=O)c3ccc(NC(=O)CSc4nnc(-c5ccc(Cl)c(Cl)c5)n4-c4ccccc4)cc3)cc2c1` showed a growth of 90.1%.
`CS(=O)(=O)Nc1cncc(-c2ccc3ncnc(Nc4ccc(F)c(Cl)c4)c3c2)c1` showed a growth of 20.7%.
Work on `Cc1ccc(-c2nc(C#N)c(S(=O)(=O)NCCO)o2)cc1` yielded a growth of 24.2%.
`O=C1OCC2=C1C(c1cccc(C(F)(F)F)c1)c1cc3c(cc1N2CCO)OCO3` (stereo not given) was tested, and the growth was 6.68% (active).
For `Cc1[nH]c(C(=O)Nc2cccc(OC3CCNCC3)c2)c(Cl)c1Cl`, the growth was -36.2% (active).
With `O=C1/C(=C/c2ccc(Br)cc2)COc2ccc(O)c(O)c21` the growth was 2.83% (active).
For `CCN1C(=S)N(CC)C2C1NC(=S)N2/N=C/C=C/c1ccccc1OC` (stereo not given), the growth was 2.78% (active).
`COc1cc(-c2nc3occn3c2-c2ccnc(NCCCNS(=O)(=O)c3ccccc3)n2)ccc1F` gave a growth of 16.7%.
Work on `O=C(O)c1cccc(N/C=C/C(=O)c2cc3cc(Br)ccc3oc2=O)c1` yielded a growth of 108%.
`N#Cc1c(Nc2ccc(F)cc2)n[nH]c1-c1cccs1` gave a growth of 114%.
`COc1ccc(C2C(C#N)=C(N)Oc3c2sc2c(Br)cccc32)cc1` (stereo not given) was tested, and the growth was 5% (active).
Work on `CCNc1nc(-c2ccc(F)cc2)c(C#N)c(=O)n1C` yielded a growth of 57.2%.
In the case of `CC12CCC(/C(=C/NNc3ccc([N+](=O)[O-])cc3[N+](=O)[O-])C1=O)C2(C)C` (stereo not given), the growth is reported as 52.6%.
Compound `S=c1[nH]c2cc(Cl)ccc2o1` has a growth of 105%.
Work on `COc1cc2c3c(c1O)-c1ccccc1[C@@H]1OC(=O)N(CC2)[C@H]31` yielded a growth of 106%.
With `CC(C)CSc1oc(-c2ccccc2)nc1S(=O)(=O)c1ccccc1` the growth was 86.2%.
For `C#CCOc1cccc(-c2ncc3cc(NC(=O)CCl)ccc3n2)c1`, the growth was -67.6% (active).
In the case of `Cn1c(=O)c2c(nc(NC3=NS(=O)(=O)c4ccccc43)n2Cc2ccccc2)n(C)c1=O`, the growth is reported as 111%.
Compound `COc1cc2c(c(OC)c1OC)C(=O)CC(c1cccc(NC(=O)c3ccccc3Br)c1)O2` (stereo not given) has a growth of 97.1%.
`CC(C)(CO)N(CCO)CCO` gave a growth of 98.6%.
For `CC(=O)c1c(Nc2ccc(F)c(F)c2F)[nH]c2c(F)cc(F)cc2c1=O`, the growth was 3.62% (active).
Compound `C#CCOc1ccc2ncnc(Nc3cccc(NC(=O)CCl)c3)c2c1` has a growth of 33.5%.
Work on `COc1ccc(/C=C/C(=O)c2ccc(NC(=O)CSc3nnc(-c4cc(-c5ccccc5)nc5ccccc45)n3-c3ccccc3)cc2)cc1` yielded a growth of 98.1%.
With `CCn1cc(C2=C(c3cn(C)c4ncccc34)C(=O)NC2=O)c2cccnc21` the growth was 72.4%.
`NNC(=S)N/N=C/c1ccccn1` gave a growth of 36%.
In the case of `Cc1ccc2nc(Cl)c(Cn3nnnc3SCc3ccccc3)cc2c1`, the growth is reported as 101%.
Work on `Clc1nn2c(Cn3cnc4c(NCc5ccccc5)ncnc43)nnc2c2ccccc12` yielded a growth of 56.4%.
Compound `CN(C)c1ccc(/C=C2/C=C(c3ccccc3)OC2=O)cc1` has a growth of 94.7%.
`O=C(CN1C(=O)NC2NC(=O)NC21)N/N=C/c1ccc(Cl)cc1Cl` (stereo not given) was tested, and the growth was 110%.
`COc1cccc(Nc2ccnc3[nH]c4ccc([N+](=O)[O-])cc4c23)c1` gave a growth of 24.3%.
In the case of `COc1ccc(C/C(C)=C(/c2ccc(OCCN3CCCCCC3)cc2)c2ccc(OC(=O)NCc3ccccc3)cc2)cc1`, the growth is reported as 13.4%.
With `O=C(O)C1CN(c2cccc(Cl)c2)N(c2cccc(Cl)c2)C1=O` (stereo not given) the growth was 96.2%.
Compound `CN(C)c1ccc(/C=C/C(=O)c2ccc(Nc3nc(Nc4ccc(F)cc4)nc(Nc4ccc(Cl)cc4)n3)cc2)cc1` has a growth of 60.7%.
Compound `COC(=O)c1nc(-c2ccccc2)oc1S(=O)(=O)N1CCC(C(N)=O)CC1` has a growth of 32.9%.
